Experiment [1] can be described thus: TOX21_p53_BLA_p2_viability: Viability Assessment in the Tox21 HCT-116 p53 Agonism Beta-lactamase Assay, Phase 2 (AID 2283591).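 Also: actives lower the ATP signal meaning cytotoxicity.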 In a few lines:
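HCT116 p53-bla cells, 4000/well, dosed after 5 h plating (217-fold dilution of DMSO stocks) and incubated 16 h at 37C. Viability taken as cellular ATP by CellTiter-Glo luminescence after 30 min RT; signal loss marks cytotoxicity.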

Experiment [2] has as its target Cellular tumor antigen p53 (Homo sapiens) (UniProt P04637). The experiment can be described thus: TOX21_p53_BLA_p2_ratio: Tox21 HCT-116 p53 Agonism Beta-lactamase Assay, Ratio, Phase 2 (AID 2283592). In a few lines:
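An inducible beta-lactamase reporter in HCT116 cells signals p53 pathway activation. After 16 h chemical exposure at 37C, cells load CCF4-AM substrate for 2 h at room temperature; activity is the cleaved/uncleaved emission ratio relative to DMSO.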

The nature of experiment [3]: TOX21_p53_BLA_p3_viability: Viability Assessment in the Tox21 HCT-116 p53 Agonism Beta-lactamase Assay, Phase 3 (AID 2283593). The procedure, abridged:
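HCT116 cells, 4000/well, dosed 5 h after plating by pin transfer (217-fold dilution from DMSO stock) and incubated 16 h at 37C, 5% CO2. Viability read as ATP luminescence with CellTiter-Glo after 30 min at room temperature.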

Experiment [4] concerns the target Cellular tumor antigen p53 (Homo sapiens) (UniProt P04637). Put plainly: TOX21_p53_BLA_p3_ratio: Tox21 HCT-116 p53 Agonism Beta-lactamase Assay, Ratio, Phase 3 (AID 2283596). In a few lines: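 HCT116 p53-bla cells (4000/well) given compound in DMSO (217-fold dilution) after 5 h, incubated 16 h at 37C. CCF4-AM substrate 2 h at room temperature; 460/530 nm emission ratio, gain fitted against DMSO.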

Experiment [5] is described as follows: TOX21_p53_BLA_p4_viability: Viability Assessment in the Tox21 HCT-116 p53 Agonism Beta-lactamase Assay, Phase 4 (AID 2283597).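 Also: hits lower the luminescence signal meaning cytotoxicity.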 The procedure, abridged: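 Compound exposure of HCT116 cells lasts 16 h at 37C, 5% CO2, with DMSO stocks diluted 217-fold. Cellular ATP is then quantified by CellTiter-Glo luminescence after 30 min at room temperature.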
A short description of experiment [6]: TOX21_p53_BLA_p5_viability: Viability Assessment in the Tox21 HCT-116 p53 Agonism Beta-lactamase Assay, Phase 5 (AID 2283600). The procedure, abridged: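 Counter-readout for cytotoxicity: ATP-dependent luminescence from CellTiter-Glo, read in the beta-lactamase wells after 30 min at RT, following a 16 h compound exposure at 37C.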
In experiment [7] the target is Cellular tumor antigen p53 (Homo sapiens) (UniProt P04637). The experiment can be described thus: TOX21_p53_BLA_p4_ratio: Tox21 HCT-116 p53 Agonism Beta-lactamase Assay, Ratio, Phase 4 (AID 2283601). In a few lines: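 HCT-116 p53 beta-lactamase reporter cells (4000/well) preincubated 5 h, then compound (217-fold dilution of DMSO stock) for 16 h at 37C. CCF4-AM substrate added 2 h at room temperature; 460/530 nm emission ratio fitted upward versus DMSO.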

The target in experiment [8] is PGR (gene 5241) (UniProt P06401). The experiment can be described thus: TOX21_PR_BLA_Followup_Agonist_ratio: Tox21 HEK293 Progesterone Receptor (PR) Agonism Beta-lactamase Follow-Up Assay, Ratio (AID 2283933). The procedure, abridged: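 PR-UAS-bla HEK293T cells in medium with 2% charcoal-stripped FBS were dosed after 6 h plating and incubated 16 h at 37C. LiveBLAzer FRET substrate was added for 2 h at room temperature. Cleaved/uncleaved substrate ratio fitted against DMSO; CellTiter-Glo viability run in the same wells.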

Experiment [9] has the same target. The experiment can be described thus: TOX21_PR_BLA_Followup_Antagonist_ratio: Tox21 HEK293 Progesterone Receptor (PR) Antagonism Beta-lactamase Follow-Up Assay, Ratio (AID 2283934). The procedure, abridged: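 PR-UAS-bla HEK293T cells, 3,000/well in 2% charcoal-stripped FBS, given compound plus 1nM R5020 agonist for 16 hr at 37C. Beta-lactamase FRET substrate 2 hours, ratio cleaved/uncleaved fluorescence; viability by CellTiter-Glo in same wells.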

Experiment [10] can be described thus: TOX21_PR_BLA_Followup_Agonist_viability: Viability Assessment in the Tox21 HEK293 Progesterone Receptor (PR) Agonism Beta-lactamase Follow-Up Assay (AID 2283935).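 Also: signal loss means lower viability so actives are cytotoxic.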 The procedure, abridged:
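PR-UAS-bla HEK293T cells in 2% charcoal-stripped FBS medium, plated 6 hr before compound addition, exposed 16 hr at 37C. Viability read by CellTiter-Glo ATP luminescence after 30 min at room temperature, in the same wells as the beta-lactamase readout.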

Experiment [11] in a line: TOX21_PR_BLA_Followup_Antagonist_viability: Viability Assessment in the Tox21 HEK293 Progesterone Receptor (PR) Antagonism Beta-lactamase Follow-Up Assay (AID 2283936).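 Also: hits lower the luminescence signal meaning cytotoxicity.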 The procedure, abridged:
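PR-UAS-bla HEK293T cells (3,000/well, 2% charcoal-stripped FBS) given compound plus R5020 agonist, 16 h at 37C. CellTiter-Glo added after bla read, 30 min at room temperature; luminescence loss indicates cytotoxicity.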

The target in experiment [12] is PGR (gene 5241) (UniProt P06401). Put plainly: TOX21_PR_LUC_Followup_Agonist: Tox21 HEK293 Progesterone Receptor (PR) Agonism Luciferase Follow-Up Assay (AID 2283937; active = hit-call score of the fitted dose curve at least 0.9, where 1 is the maximum; inactive = score below 0.9). In a few lines: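 HEK293-PR-A-luc cells, conditioned 5 days in 10% charcoal-stripped FBS medium, seeded 3,000/well for 5 h, then compound-treated 16 h at 37C. ONE-Glo luminescence read after 30 min at room temperature; gain of signal versus DMSO.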

Experiment [13] has the same target. The experiment can be described thus: TOX21_PR_LUC_Followup_Antagonist: Tox21 HEK293 Progesterone Receptor (PR) Antagonism Luciferase Follow-Up Assay (AID 2283938).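 Also: curve fitted upward as signal gain over DMSO baseline despite antagonist label.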 In a few lines:
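A follow-up to the PR bla screen using HEK293-PR-A-luc cells, multiplexed with cell viability to flag cytotoxicity. Reporter luminescence after 16 h compound exposure was analysed relative to DMSO.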

Experiment [14] can be described thus: TOX21_PR_LUC_Followup_Antagonist_viability: Viability Assessment in the Tox21 HEK293 Progesterone Receptor (PR) Antagonism Luciferase Follow-Up Assay (AID 2283940). The procedure, abridged:
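HEK293-PR-A-luc cells kept in charcoal-stripped FBS medium were plated 5 h before compound addition, then exposed 16 h at 37C; viability read as cellular ATP by luciferase luminescence, loss of signal indicating cytotoxicity.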

A short description of experiment [15]: TOX21_PR_LUC_Followup_Agonist_viability: Viability Assessment in the Tox21 HEK293 Progesterone Receptor (PR) Agonism Luciferase Follow-Up Assay (AID 2283941).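 Also: loss of signal means cytotoxicity so actives lower viability.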 The procedure, abridged: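 HEK293-PR-A-luc cells, kept in 10% charcoal-stripped FBS medium, were treated with compounds for 16 h at 37C. Viability read as cellular ATP by luciferase-coupled luminescence; loss of signal indicates cytotoxicity.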

Experiment [16] deals with Cellular tumor antigen p53 (Homo sapiens) (UniProt P04637). Put plainly: TOX21_p53_BLA_p5_ratio: Tox21 HCT-116 p53 Agonism Beta-lactamase Assay, Ratio, Phase 5 (AID 2283599). In a few lines:
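HCT-116 p53-bla cells (4000/well) plated 5 h, dosed with compound (217-fold DMSO dilution) for 16 h at 37 C; CCF4-AM substrate 2 h at room temperature. Activity is the 460/530 nm emission ratio (405 nm excitation), fitted in gain-of-signal direction versus DMSO.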

Experiment [17] can be described thus: STM_H9_OrnCyssISnorm_ratio: Stemina devTOX quickPredict H9 human embryonic stem cell (hESC)-based Assay for Ornithine (ORN):Cystine (CYSS) Ratio (AID 2283714). In a few lines: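 Undifferentiated H9 hESCs exposed 72 h, media and compound replaced every 24 h; final 24-h conditioned media deproteinized and analysed by UPLC-HRMS against C13 spike-ins. Value is the internal-standard-normalized ORN/CYSS ratio versus 0.1% DMSO.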

The nature of experiment [18]: STM_H9_NormalizedViability: Cytotoxicity Assessment at 120 hours in the Stemina devTOX quickPredict H9 human embryonic stem cell (hESC)-based Assay (AID 2283784). The procedure, abridged:
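Pluripotent H9 hESCs were exposed, with chemical and media replaced every 24 h. Viability was read by CellTiter-Fluor fluorescence, background-corrected and normalized to the 0.1% DMSO neutral control per plate. Loss of signal was fitted.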

Experiment [19] can be described thus: CCTE_Harrill_HTTr_Viability_MCF7: CCTE's 6-hour Cell Viability Assessment for the High-Throughput Transcriptomics (HTTr) Platform, in MCF-7 cells cultured in DMEM + 10% fetal bovine serum, Harrill Lab (AID 2284010; active = hit-call score of the fitted dose curve at least 0.9, where 1 is the maximum; inactive = score below 0.9). The procedure, abridged: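 MCF-7 cells in DMEM + 10% FBS, 384-well, exposed 6 h to an eight-point dilution series. Membrane integrity scored by high-content imaging of propidium iodide exclusion; bidirectional fit versus DMSO.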

A short description of experiment [20]: CCTE_Harrill_HTTr_Apoptosis_MCF7: CCTE's 6-hour Apoptosis Assessment for the High-Throughput Transcriptomics (HTTr) Platform, in MCF-7 cells cultured in DMEM + 10% fetal bovine serum, Harrill Lab (AID 2284011; active = hit-call score of the fitted dose curve at least 0.9, where 1 is the maximum; inactive = score below 0.9). In a few lines:
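Cells are dosed with test chemicals at eight concentrations and imaged 6 hours later for caspase-3/7 activity using a green fluorogenic detection reagent. Activity is fitted in both directions against DMSO controls.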

Experiment [21] can be described thus: CCTE_Harrill_HTTr_CellCount_MCF7: CCTE's Cell Proliferation Assessment for the High-Throughput Transcriptomics (HTTr) Platform, Harrill Lab (AID 2284012).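 Also: cells exposed to compound for six hours; intended direction is loss of nuclei count meaning fewer cells.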 In a few lines:
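MCF7 cells exposed 6 hours to an eight-point dilution series; Hoechst-stained nuclei counted by high-content imaging. Bidirectional curve fitting against DMSO baseline.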

Records with an inconclusive call do not appear. Activity calls are given as the source filed them. The calls were made as follows, unless noted: active = hit-call score of the fitted dose curve at least 0.9, where 1 is the maximum; inconclusive = response in the unintended direction; inactive = score below 0.9.

Sequence of PGR (gene 5241) (P06401 whole entry, looked up): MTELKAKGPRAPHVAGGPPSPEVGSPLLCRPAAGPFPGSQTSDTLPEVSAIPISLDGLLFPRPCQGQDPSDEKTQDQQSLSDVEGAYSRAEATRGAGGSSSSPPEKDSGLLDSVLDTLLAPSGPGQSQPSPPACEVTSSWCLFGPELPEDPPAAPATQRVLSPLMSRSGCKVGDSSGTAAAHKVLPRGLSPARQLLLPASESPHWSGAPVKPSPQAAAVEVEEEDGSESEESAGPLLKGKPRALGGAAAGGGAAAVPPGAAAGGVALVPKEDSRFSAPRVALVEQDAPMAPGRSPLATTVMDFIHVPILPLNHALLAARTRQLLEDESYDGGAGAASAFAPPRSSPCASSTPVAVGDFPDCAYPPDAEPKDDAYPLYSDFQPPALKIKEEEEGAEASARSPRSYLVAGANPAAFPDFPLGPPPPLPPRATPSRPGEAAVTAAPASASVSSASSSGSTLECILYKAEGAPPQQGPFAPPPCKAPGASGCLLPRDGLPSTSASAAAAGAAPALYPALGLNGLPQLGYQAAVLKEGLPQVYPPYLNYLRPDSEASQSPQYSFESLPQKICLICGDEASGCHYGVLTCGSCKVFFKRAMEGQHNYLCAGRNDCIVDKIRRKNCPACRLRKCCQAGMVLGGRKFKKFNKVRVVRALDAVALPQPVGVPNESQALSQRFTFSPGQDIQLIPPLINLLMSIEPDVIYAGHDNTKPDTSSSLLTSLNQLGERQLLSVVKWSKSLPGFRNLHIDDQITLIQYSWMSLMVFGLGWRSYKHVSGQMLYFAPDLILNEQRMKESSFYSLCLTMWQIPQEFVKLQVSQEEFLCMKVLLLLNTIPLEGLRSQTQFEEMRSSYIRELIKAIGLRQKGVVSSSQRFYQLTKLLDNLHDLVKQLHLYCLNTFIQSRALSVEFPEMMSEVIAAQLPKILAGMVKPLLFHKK
Sequence of Cellular tumor antigen p53 (Homo sapiens) (P04637 whole entry, looked up): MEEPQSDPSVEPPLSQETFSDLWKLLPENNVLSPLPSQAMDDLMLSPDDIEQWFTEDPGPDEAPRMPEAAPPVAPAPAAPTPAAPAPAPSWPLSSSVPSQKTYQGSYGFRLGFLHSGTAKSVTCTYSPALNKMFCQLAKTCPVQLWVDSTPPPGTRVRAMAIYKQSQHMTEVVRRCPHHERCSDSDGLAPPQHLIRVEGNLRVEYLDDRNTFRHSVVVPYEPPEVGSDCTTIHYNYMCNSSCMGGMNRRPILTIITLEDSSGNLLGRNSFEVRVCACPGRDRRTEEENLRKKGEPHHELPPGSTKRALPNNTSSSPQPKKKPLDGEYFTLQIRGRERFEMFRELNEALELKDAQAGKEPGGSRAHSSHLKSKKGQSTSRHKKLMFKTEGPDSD

Consider `CC(=O)O[C@H]1CC[C@@]2(C)C(=CC[C@@H]3[C@@H]2CC[C@]2(C)C(=O)CC[C@@H]32)C1`, for which the call in [1], in experiment [2], in [3], in experiment [4], in experiment [5] and in experiment [6] was inactive. In addition, the result (in experiment [7]; in the experiment with PGR (gene 5241) [8]; in the experiment with PGR (gene 5241) [9]; in experiment [10]; in [11]; with PGR (gene 5241) [12]) was inactive. Further, the outcome (in the experiment with PGR (gene 5241) [13]; in [14]; in [15]) was inactive.
Take `O=[Se]=O`: the AC50 in experiment [1] was 16.1 µM (active); in experiment [2], 2.8 µM (active); in experiment [3] it was 7.66 µM (active); in experiment [4] it was 0.777 µM (active); in [5] it was 21 µM (active); in [7] it was 4.23 µM (active). The outcome in [16] was inactive.
Consider `CCCCN=C=O`, for which the molecule was called inactive in experiment [1], in [2], in experiment [3], in [4], in experiment [5] and in [7].
For `CCC1(c2cnc[nH]2)Cc2ccccc2C1`, the molecule was classed as inactive in experiment [1], in experiment [2], in experiment [3], in experiment [4], in [5] and in experiment [6].
Regarding `O=NN1CCNCC1`, the outcome in [1], in [2], in experiment [3], in [4], in experiment [5] and in experiment [6] was inactive.
For `O=CC=Cc1ccccc1`, the molecule was classed as inactive in experiment [1], in [2], in experiment [3], in [4], in experiment [5] and in [16]. Further, the outcome in experiment [7], in [19], in [20] and in experiment [21] was inactive. The half-maximal activity concentration (AC50) in [17] is 83.9 µM (active); in experiment [18], 93.6 µM (active).

In general, AC50 refers to the concentration at which the activity in the assay is half-maximal.

Values taken from PubChem BioAssay (EPA / NIEHS).
